Test results as given in PubChem BioAssay (NCATS).
Records with an inconclusive call do not appear. A call without a number means that no potency is given here. Values without a mark were called inactive. Calls of active or inactive are those of the source. The call rests on the fitted dose curve; in most records, active means well fitted cell-killing curve with a large enough effect; inconclusive means small, poorly fitted or top-dose-only effect; inactive means flat fitted curve, though single readings scatter. *1 amine or outer side, *2 acyl side, *3 side chain or, on linkers, in order; H or OH if unused. Where a SMILES comes first, the peptide text is derived from it. Bridges are numbered along the chain shown (N, C = ends). [ ]: non-standard residue; d: D form. The star is where a group is joined. ξ: configuration not given here. X10 = NC1=NCCC(C(N[*:1])C(=O)[*:2])N1; ΔAla(3-NHCONH2) = NC(=O)NC=C(N)C(=O)O; ξβ3hOrn = NCCCC(N)CC(=O)*; Dap = NC[CH](N)C(=O)O

Test: qHTS of pediatric cancer cell lines to identify multiple opportunities for drug repurposing: Primary screen for U-2 OS cells (AID 1347096); further: nearly all actives have a fitted effect of over 50% in size
Conditions: U-2 OS viability, CellTiter-Glo luminescence, 48 h; series mostly up to 46 µM
Description: Drug repurposing or repositioning has been offered as a strategy for drug development in oncology programs. This approach has special potential for childhood cancers and other rare or orphan diseases, where the expected return on new drug development has been a disincentive to pharmaceuticals.
In this project we exploit the poly-pharmacology of drugs to discover new indications via phenotypic screening of a panel of 19 well-characterized cell lines derived from solid tumors seen in children and adolescents. The goal is to identify approved drugs with previously unrecognized anticancer properties that has the potential to reveal new mechanisms and biological processes involved in carcinogenesis or drug resistance. We employed a titration-based paradigm (quantitative high-throughput screening or qHTS), where all compounds were tested at multiple concentrations for their effect on cell viability. Concentration-response curves (CRCs) were derived directly from the primary screen, and both potency and efficacy values were used to identify compounds with robust bioactivity profiles. We screened the NIH Chemical Genomics Center (NCGC) Pharmaceutical Collection (NPC) and Mechanism Interrogation Plate (MIPE) small molecule collections of approved and investigational compounds against these cell lines; and measured metabolically active cells after 48 hours of compound treatment as a proxy for cell viability.
Assay Submitter: Nathalia J. Martinez, National Center for Advancing Translational Sciences, National Institutes of Health, Rockville, MD, USA; email: natalia.martinez@nih.gov
[1] Shen, M et al. Quantitative high-throughput phenotypic screening of pediatric cancer cell lines identifies multiple opportunities for drug repurposing. Oncotarget 2017 Dec 19;9(4):4758-4772. PMID 29435139.
The cells were obtained from University of North Carolina (UNC), Pediatric Preclinical Testing Program (PPT), and Coriell Institute (CI).
qHTS cell viability assay:
Cells were assayed in growth media at a density of 500-1,000 cells/well. Five microliters of cells were dispensed into 1,536-well, white, solid-bottom, TC-treated plates (Greiner Bio One) using a multidrop dispenser and incubated at 37 degrees C, 5% CO2, under a humidified atmosphere for 5 hours. Twenty-three nanoliters of compounds and controls (neutral control DMSO or positive control bortezomib at final concentration of 2.3 µM) were subsequently transferred by Kalypsys pintool. For primary screens, the MIPE collection was tested at 11-point dilutions (final concentrations range from 0.78 nM to 46 µM) and the NPC collection at 8-point dilutions (final concentrations range from 0.59 nM to 46 µM). Compounds tested in follow-up screens were assayed at 11-point dilutions. Cells were incubated for 48 hours, followed by addition of 3 µL of CellTiter-Glo (Promega). After a 15 min incubation at room temperature, samples were analyzed for luminescence intensity using a ViewLux High-throughput CCD imager equipped with clear filters.
Potency means the concentration at half of the fitted maximal effect.

| Structure (SMILES) | Potency | activity change, negative = cytotoxic |
| --- | --- | --- |
| Cc1ccccc1N1CCN(CCc2nnc3n2CCCC3)CC1 | inactive | – |
| O=C(c1ccccc1)c1ccccc1 | inactive | – |
| CC1CCCCN1CCCOC(=O)c1ccc(OC2CCCCC2)cc1 (stereo not given) | inactive | – |
| COC(=O)c1cc(Cl)ccc1NS(=O)(=O)C(F)(F)F | inactive | – |
| CN1CCCN=C1/C=C/c1cccs1 | inactive | – |
| COc1cc(S(N)(=O)=O)cc(C(=O)O)c1OC | inactive | – |
| CCCCCN(CCCOC)C(=O)C(CCC(=O)O)NC(=O)c1ccc(Cl)c(Cl)c1 (stereo not given) | inactive | – |
| COC(=O)C1=C(C)NC(COC(N)=O)=C(C(=O)OC(C)C)C1c1cccc(Cl)c1Cl (stereo not given) | inactive | – |
| CC(=O)OCC(=O)[C@@]1(O)CCC2C3CCC4=CC(=O)CC[C@]4(C)C3[C@@H](O)C[C@@]21C (stereo not given in full) | inactive | – |
| COC(=O)c1cc(Cl)c(NC(C)=O)cc1OC | inactive | – |
| CC(=O)O[C@@H]1C(=O)O[C@@H]2[C@H]1OC(=O)[C@@H]2OC(C)=O | inactive | – |
| CC(C)(C)c1ccc(C(=O)CCCCl)cc1 | inactive | – |
| CCN(CC)C(=O)C1CN2CCc3cc(OC)c(OC)cc3C2CC1OC(C)=O (stereo not given) | inactive | – |
| NCCCC(N)CC(=O)NCC1NC(=O)C(CO)NC(=O)C(N)CNC(=O)C(C2CCN=C(N)N2)NC(=O)C(=CNC(N)=O)NC1=O (stereo not drawn) (H-[Dap]S[Dap](ξβ3hOrn)[ΔAla(3-NHCONH2)][X10]; lactam 1-C; configuration not given here) | – | 13.6% [at 0.597 µM] |
| Cc1ccc(O)cc1 | inactive | – |
| CC(=O)N(CC(O)CO)c1c(I)c(C(=O)NCCO)c(I)c(C(=O)NCC(O)CO)c1I (stereo not given) | inactive | – |
| Cc1ccc2ccc(Cl)cc2n1 | inactive | – |
| CO[C@@]1(NC(=O)CSC[C@@H](N)C(=O)O)C(=O)N2C(C(=O)O)=C(CSc3nnnn3C)CS[C@@H]21 | inactive | – |
| CO/N=C(/C(=O)N[C@@H]1C(=O)N2C(C(=O)OCOC(=O)C(C)(C)C)=C(C)CS[C@H]12)c1csc(N)n1 | inactive | – |
| COCCc1ccccn1 | inactive | – |

| Structure (SMILES) | Potency | activity change, negative = cytotoxic |
| --- | --- | --- |
| Cc1cc2nc3ccc(=[N+](C)C)cc-3sc2cc1N | 21.1 µM (active) | – |
| CCN(CC)CCN | inactive | – |
| CCC[C@H](N[C@@H](C)C(=O)N1[C@H](C(=O)O)C[C@@H]2CCCC[C@@H]21)C(=O)OCC | inactive | – |
| Cc1cccc(C)c1NC(=O)c1cc(S(N)(=O)=O)c(Cl)cc1O | inactive | – |
| CN(C)CCOC1=Cc2ccccc2Sc2ccc(Cl)cc21 | inactive | – |
| CO[C@]1(NC(=O)CSC(F)F)C(=O)N2C(C(=O)O)=C(CSc3nnnn3CCO)CO[C@H]21 | inactive | – |
| C=C(C)C(=O)OCC(O)CO (stereo not given) | inactive | – |
| CCCCC/C=C\C/C=C\CCCCCCCC(=O)NC(C)c1ccccc1 (stereo not given) | inactive | – |
| Cc1onc(-c2c(Cl)cccc2Cl)c1C(=O)Cl | inactive | – |
| O=C(O)CNC(=O)CNC(=O)CNC(=O)CSC(=O)c1ccccc1 | inactive | – |
| CC1c2ccccc2CN1NC(=O)c1ccc(Cl)c(S(N)(=O)=O)c1 (stereo not given) | inactive | – |
| CC(Oc1c(Cl)cccc1Cl)C1=NCCN1 (stereo not given) | inactive | – |
| O=C(O)c1ccccc1S | inactive | – |
| CC(=O)c1cc2ccccc2s1 | inactive | – |
| [O-][n+]1cccc(/C(Cl)=N/OC[C@@H](O)CN2CCCCC2)c1 | inactive | – |
| CCOC(=O)C(=O)CCCCCCl | inactive | – |
| CCS(=O)(=O)c1ccc(OC)c(C(=O)OC)c1 | inactive | – |
| CC(=O)[C@H]1CC[C@H]2[C@@H]3C=CC4=CC(=O)CC[C@@]4(C)[C@@H]3CC[C@]12C | inactive | – |
| COC(=O)/C=C\C(=O)OC | inactive | – |
| Cc1ncc([N+](=O)[O-])n1C | inactive | – |
